# Measurements reported in PubChem BioAssay.
# Activity calls are given as the source filed them.
# Experiments:
# [1] = binders of probe aFSTL3 on microarray, primary screen, stem cell growth factor project, biochemical, small-molecule microarray, fluorescence 635/667 (AID 1064); settings: higher = more signal;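 further: measures binding of the biotinylated anti-FSTL3 antibody to printed compounds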
# [2] = binders from COS7 lysate, DM2A8 probe, primary screen, torsin A project, cell lysate, small-molecule microarray, fluorescence 635/667 (AID 1065); settings: higher = more signal, COS7 lysate expressing mutant human TOR1A
# [3] = binders of probe aFGF2 on microarray, primary screen, stem cell growth factor project, biochemical, small-molecule microarray, fluorescence 635/667 (AID 1067); settings: higher = more signal;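 further: measures binding of biotinylated aFGF2 protein to printed compounds on slides; z-score merges feature fluorescence and signal-to-noise across triplicate slides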
# [4] = binders of probe aFGF10 on microarray, primary screen, stem cell growth factor project, biochemical, small-molecule microarray, fluorescence 635/667 (AID 1071); settings: higher = more signal;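 further: score merges 667 nm spot intensity and signal to noise from triplicate slides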
# [5] = target: Neurogenic locus notch homolog protein 2 (Homo sapiens) (UniProt Q04721); assay: Notch2 binders on small-molecule microarrays, primary screen, biochemical, small-molecule microarray, 635 nm fluorescence, stem cell growth factors (AID 1073); settings: Notch2 binding, higher = more signal
# [6] = target: Pro-neuregulin-1, membrane-bound isoform (Homo sapiens) (UniProt Q02297); assay: NRG1 binders on small-molecule microarrays, primary screen, psychiatric disease protein project, biochemical, small-molecule microarray, fluorescence 635/667 (AID 1075); settings: NRG1 binding, 635 nm fluorescence, higher = more signal;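 further: score combines 667 nm spot fluorescence with signal to noise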
# [7] = tested on: Neuregulin-1 EGF-like domain; assay: binders of neuregulin-1 EGF-like domain, primary screen, biochemical, small-molecule microarray, 635 nm fluorescence (AID 1081); settings: small-molecule microarray binding, higher = more signal;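 further: binding of the protein to compounds printed on small-molecule microarray slides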
# [8] = FRG1 promoter luciferase signal modulators, primary screen, FRG1 inhibition for FSHD, cell-based, C2C12 myotubes, firefly/Renilla luciferase, luminescence (AID 1084); settings: higher = more signal, called active from +8 up or from −8 down
# [9] = binders of probe aFST on microarray, primary screen, stem cell growth factor project, biochemical, small-molecule microarray, fluorescence 635/667 (AID 1086); settings: higher = more signal;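 further: score merges 667 nm fluorescence with signal-to-noise of each printed compound spot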
# [10] = binders of probe aHhip on microarray, primary screen, stem cell growth factor project, biochemical, small-molecule microarray, fluorescence 635/667 (AID 1087); settings: higher = more signal;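 further: score merges spot fluorescence at 667nm with spot signal to noise ratio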
# [11] = tested on: PRMT1 (protein arginine N-methyltransferase 1); assay: PRMT1 binders on small-molecule microarrays, primary screen, biochemical, small-molecule microarray, 635 nm fluorescence (AID 1088); settings: small-molecule microarray binding, higher = more signal;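 further: binding of Prmt1 protein to compounds spotted on small-molecule microarray slides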
# [12] = yeast growth modulation, basal conditions, primary screen, YJM789 clinical isolate, OD600, 24 h (AID 1089);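 further: growth of clinical yeast isolate S. cerevisiae YJM 789 seeded 1000 cells per well; test concentration not given here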; settings: S. cerevisiae YJM789 growth, higher = more signal, called active from +8 up or from −8 down
# [13] = fission yeast growth modulation, primary screen, strain 972, OD600, 24 h, no modulator (AID 1090);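 further: basal condition with compound alone and no growth modifier present; test concentration not given here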; settings: S. pombe 972 growth, higher = more signal, called active from +8 up or from −8 down
# [14] = S. cerevisiae growth modulation with rapamycin, primary screen, strain BY4716, OD600, 96 h (AID 1091); settings: higher = more signal, called active from +8 up or from −8 down; further: test concentration not given here
# [15] = target: Torsin-1A-interacting protein 2 (Homo sapiens) (UniProt Q8NFQ8); assay: LULL1 binders on small-molecule microarray, primary screen, cell lysate, human LULL1 lysate, 635/667 nm fluorescence (AID 1092); settings: hLULL1 lysate binding, 635 nm fluorescence, higher = more signal;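 further: probe is lysate of COS7 cells overexpressing human LULL1; score merges per-feature 667 nm fluorescence with signal-to-noise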
# [16] = E. coli growth modulation, two-sided OD650, primary screen, E. coli filamentation project, strain DRC41, 24 h (AID 1093); settings: OD650, 24 h, higher = more signal, called active from +8 up or from −8 down;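 further: MC1000 strain lacking acrAB efflux and sulA so SOS filamentation is blocked; test concentration not given here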
# [17] = small-molecule microarray binders of probe aLefty2, primary screen, biochemical, biotinylated probe, 635/667 nm fluorescence (AID 1094); settings: higher = more signal;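 further: score merges spot fluorescence near 667 nm with spot signal-to-noise ratio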
# [18] = tested on: Noggin (protein binding on small-molecule microarray); assay: Noggin binders on small-molecule microarray, primary screen, biochemical, 635/667 nm fluorescence (AID 1095); settings: 635 nm fluorescence, higher = more signal;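 further: score merges 667 nm feature fluorescence with signal to noise over triplicate slides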
# [19] = target: Neurogenic locus notch homolog protein 3 (Homo sapiens) (UniProt Q9UM47); assay: NOTCH3 binders on small-molecule microarray, primary screen, biochemical, 635/667 nm fluorescence (AID 1096); settings: NOTCH3 binding, 635 nm fluorescence, higher = more signal
# [20] = small-molecule microarray binders of probe aEGFR, primary screen, biochemical, biotinylated probe, 635/667 nm fluorescence (AID 1097); settings: higher = more signal;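 further: probe is a biotinylated anti-EGFR antibody binding compounds printed on slides; score combines fluorescence near 667 nm and signal to noise of each spot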
# Sequence of Neurogenic locus notch homolog protein 3 (Homo sapiens) (Q9UM47 whole entry, looked up): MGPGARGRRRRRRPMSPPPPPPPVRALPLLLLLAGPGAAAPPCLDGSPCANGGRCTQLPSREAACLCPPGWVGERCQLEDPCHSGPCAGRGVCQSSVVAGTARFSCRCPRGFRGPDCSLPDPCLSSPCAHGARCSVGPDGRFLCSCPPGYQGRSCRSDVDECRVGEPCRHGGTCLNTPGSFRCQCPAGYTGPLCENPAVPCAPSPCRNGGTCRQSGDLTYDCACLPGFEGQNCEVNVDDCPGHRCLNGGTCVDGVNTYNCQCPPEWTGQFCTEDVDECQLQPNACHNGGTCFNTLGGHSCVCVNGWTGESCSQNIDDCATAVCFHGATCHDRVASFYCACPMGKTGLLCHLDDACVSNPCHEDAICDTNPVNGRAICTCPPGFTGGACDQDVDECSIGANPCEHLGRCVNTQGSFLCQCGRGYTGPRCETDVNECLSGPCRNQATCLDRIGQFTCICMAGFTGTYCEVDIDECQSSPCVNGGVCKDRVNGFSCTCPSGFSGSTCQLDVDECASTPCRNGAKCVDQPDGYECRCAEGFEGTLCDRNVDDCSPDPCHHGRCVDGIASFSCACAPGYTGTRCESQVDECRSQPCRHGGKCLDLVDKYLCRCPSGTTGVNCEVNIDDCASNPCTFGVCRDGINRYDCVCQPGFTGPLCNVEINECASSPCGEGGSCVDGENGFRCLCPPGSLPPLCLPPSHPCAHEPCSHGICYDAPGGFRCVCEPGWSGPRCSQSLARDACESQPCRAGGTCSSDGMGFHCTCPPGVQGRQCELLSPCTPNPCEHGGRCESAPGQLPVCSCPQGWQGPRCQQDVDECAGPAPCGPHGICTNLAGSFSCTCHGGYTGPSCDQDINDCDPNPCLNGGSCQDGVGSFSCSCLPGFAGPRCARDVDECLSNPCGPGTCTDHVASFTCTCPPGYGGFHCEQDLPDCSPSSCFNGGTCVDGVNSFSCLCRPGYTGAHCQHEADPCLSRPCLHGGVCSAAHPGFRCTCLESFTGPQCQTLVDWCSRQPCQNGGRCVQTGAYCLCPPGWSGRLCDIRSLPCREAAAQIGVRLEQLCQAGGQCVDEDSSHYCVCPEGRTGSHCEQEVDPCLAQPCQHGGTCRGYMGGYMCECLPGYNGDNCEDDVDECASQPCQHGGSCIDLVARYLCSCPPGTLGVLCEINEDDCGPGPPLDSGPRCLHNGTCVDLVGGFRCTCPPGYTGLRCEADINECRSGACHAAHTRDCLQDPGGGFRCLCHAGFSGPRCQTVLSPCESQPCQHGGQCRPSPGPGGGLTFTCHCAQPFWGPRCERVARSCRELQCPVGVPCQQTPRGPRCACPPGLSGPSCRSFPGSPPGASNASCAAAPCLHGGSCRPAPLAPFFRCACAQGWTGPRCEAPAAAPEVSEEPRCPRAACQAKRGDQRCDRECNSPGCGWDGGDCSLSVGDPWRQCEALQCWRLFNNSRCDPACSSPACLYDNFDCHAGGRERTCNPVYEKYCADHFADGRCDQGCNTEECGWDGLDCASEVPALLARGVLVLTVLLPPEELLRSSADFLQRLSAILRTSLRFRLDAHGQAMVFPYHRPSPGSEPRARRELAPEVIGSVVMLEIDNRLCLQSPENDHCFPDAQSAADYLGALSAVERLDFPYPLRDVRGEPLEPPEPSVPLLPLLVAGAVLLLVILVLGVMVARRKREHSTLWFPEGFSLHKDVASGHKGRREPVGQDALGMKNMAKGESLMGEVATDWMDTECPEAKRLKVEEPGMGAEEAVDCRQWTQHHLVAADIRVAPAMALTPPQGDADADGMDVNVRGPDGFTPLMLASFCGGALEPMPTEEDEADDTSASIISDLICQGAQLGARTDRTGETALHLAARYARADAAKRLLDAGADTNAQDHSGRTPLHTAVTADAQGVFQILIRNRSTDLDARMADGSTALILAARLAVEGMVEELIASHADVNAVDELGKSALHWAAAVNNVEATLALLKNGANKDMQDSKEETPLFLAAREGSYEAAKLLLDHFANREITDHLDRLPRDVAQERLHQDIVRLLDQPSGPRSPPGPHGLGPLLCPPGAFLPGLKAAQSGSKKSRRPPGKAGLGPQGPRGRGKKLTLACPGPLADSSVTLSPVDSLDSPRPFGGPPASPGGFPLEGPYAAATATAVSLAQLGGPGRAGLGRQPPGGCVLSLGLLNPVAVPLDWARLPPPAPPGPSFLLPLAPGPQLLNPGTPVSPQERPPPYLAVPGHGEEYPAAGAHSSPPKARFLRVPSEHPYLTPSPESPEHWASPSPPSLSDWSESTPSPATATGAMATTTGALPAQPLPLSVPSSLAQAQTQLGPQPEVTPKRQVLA
# Sequence of Torsin-1A-interacting protein 2 (Homo sapiens) (Q8NFQ8 whole entry, looked up): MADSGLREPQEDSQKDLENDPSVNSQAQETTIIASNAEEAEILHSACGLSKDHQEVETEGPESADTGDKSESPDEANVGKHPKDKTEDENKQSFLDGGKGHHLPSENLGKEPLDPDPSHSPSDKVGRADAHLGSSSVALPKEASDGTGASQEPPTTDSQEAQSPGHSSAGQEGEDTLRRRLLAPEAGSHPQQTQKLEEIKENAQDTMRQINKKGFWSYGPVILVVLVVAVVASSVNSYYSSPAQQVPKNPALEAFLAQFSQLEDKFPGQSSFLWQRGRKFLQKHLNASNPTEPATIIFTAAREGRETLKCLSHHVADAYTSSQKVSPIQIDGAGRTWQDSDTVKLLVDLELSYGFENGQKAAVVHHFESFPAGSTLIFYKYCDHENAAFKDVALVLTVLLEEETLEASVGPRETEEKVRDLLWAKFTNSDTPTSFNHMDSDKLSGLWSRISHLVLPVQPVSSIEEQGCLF
# Sequence of Pro-neuregulin-1, membrane-bound isoform (Homo sapiens) (Q02297 whole entry, looked up, the tested form may be a part, canonical isoform): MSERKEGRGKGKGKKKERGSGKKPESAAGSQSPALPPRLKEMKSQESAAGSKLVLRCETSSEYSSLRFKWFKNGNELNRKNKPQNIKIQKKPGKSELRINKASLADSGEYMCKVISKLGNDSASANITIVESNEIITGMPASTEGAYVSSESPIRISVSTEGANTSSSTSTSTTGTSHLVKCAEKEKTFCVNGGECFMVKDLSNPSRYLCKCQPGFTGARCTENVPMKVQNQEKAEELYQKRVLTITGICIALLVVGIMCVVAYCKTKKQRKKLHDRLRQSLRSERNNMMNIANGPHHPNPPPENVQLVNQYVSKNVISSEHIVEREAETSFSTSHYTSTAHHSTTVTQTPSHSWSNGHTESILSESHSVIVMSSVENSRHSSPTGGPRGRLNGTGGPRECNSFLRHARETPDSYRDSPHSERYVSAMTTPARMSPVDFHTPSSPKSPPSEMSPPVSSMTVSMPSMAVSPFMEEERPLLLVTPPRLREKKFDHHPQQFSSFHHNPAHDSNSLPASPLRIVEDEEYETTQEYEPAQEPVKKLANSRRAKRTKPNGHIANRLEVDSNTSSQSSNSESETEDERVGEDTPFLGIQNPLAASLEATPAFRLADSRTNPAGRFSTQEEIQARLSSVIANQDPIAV
Structure (SMILES),composite z-score [1],composite z-score [2],composite z-score [3],composite z-score [4],composite z-score [5],composite z-score [6],composite z-score [7],z-score [8],composite z-score [9],composite z-score [10],composite z-score [11],z-score [12],z-score [13],z-score [14],composite z-score [15],z-score [16],composite z-score [17],composite z-score [18],composite z-score [19],composite z-score [20]
CC(C)NC(=O)[C@@]1(Cc2ccccc2I)c2ccccc2C(=O)N(C2CCCCC2)[C@H]1c1ccc(CO)cc1,-0.107,0.072,0.0402,0.87,1.18,1.86,1.38,-2.62 (inactive),1.38,0.0505,1.53,0.401 (inactive),-2.09 (inactive),-1.03 (inactive),3.4,-0.432 (inactive),0.261,0.128,1.14,0.0861
O=C1c2ccccc2[C@](Cc2ccccc2I)(C(=O)NCc2ccccc2)[C@H](c2ccc(CO)cc2)N1Cc1ccccc1C(F)(F)F,0.988,0.077,-0.131,-0.787,-1.28,0.385,-0.56,-1.98 (inactive),-0.318,-0.134,1.27,0.417 (inactive),-1.05 (inactive),0.304 (inactive),2.44,1.03 (inactive),-0.0345,-1.05,-0.785,-0.179
C=CCN1C(=O)[C@@]2(O[C@@H](CCn3cc([C@H](O)c4ccccc4)nn3)[C@H]([Si](C)(C)c3ccc(OC)cc3)[C@H]2C)c2cc(N3CCOC3=O)ccc21,0.228,0.39,-0.104,0.105,-0.261,-0.344,1.1,-2 (inactive),-0.0319,-0.0645,1.15,-1.26 (inactive),-1.88 (inactive),-0.723 (inactive),1.8,2.19 (inactive),-0.0463,-0.0328,0.131,-0.121
CC(=O)Nc1ccc([C@H]2[C@H](C)CC[C@H]3C(=O)N4[C@@H](CC[C@@H](C)[C@@H]4c4ccc(NC(C)=O)cc4)C(=O)N32)cc1,-0.508,0.482,-0.1,0.908,0.68,0.566,1.1,0.103 (inactive),0.0863,0.132,1.53,0.817 (inactive),-0.789 (inactive),-0.145 (inactive),1.63,0.987 (inactive),-0.185,0.651,0.897,0.107
COc1ccc(-c2cc3c(c(-c4ccccc4)n2)[Si](C(C)C)(C(C)C)O[C@H]3c2ccccc2)cn1,-0.248,0.0094,-0.106,0.144,0.241,0.0264,0.335,-0.68 (inactive),-0.116,0.316,1.11,-0.136 (inactive),-0.572 (inactive),-0.0946 (inactive),0.965,-1.03 (inactive),-0.132,0.47,0.596,0.0215
COc1ccc([Si](C)(C)[C@H]2[C@H](CC(=O)N(CCO)Cc3ccccc3)O[C@@]3(C(=O)N(C)c4ccccc43)[C@@H]2C)cc1,-0.412,0.919,0.0248,0.877,-0.0546,0.67,0.938,-1.39 (inactive),0.291,-0.21,1.31,-1.98 (inactive),-1.24 (inactive),-0.712 (inactive),1.93,1.41 (inactive),-0.186,1.72,1.11,-0.0987
CCOC(=O)C[C@H]1[C@H](OC(=O)c2ccccc2-c2ccccc2)[C@@H](NC(=O)C2CCCCC2)c2cc(OCCCO)ccc2N1C(=O)c1ccccc1,-0.43,0.0236,-0.041,0.687,0.797,0.0516,0.652,0.404 (inactive),0.0322,-0.0047,0.884,1.2 (inactive),0.543 (inactive),1 (inactive),0.928,2.19 (inactive),-0.0498,0.203,0.352,0.232
COc1ccc([Si](C)(C)[C@@H]2[C@@H](CCO)O[C@]3(C(=O)N(Cc4ccc(NC(=O)[C@H](C)O)cc4)c4ccccc43)[C@H]2C)cc1,0.0169,0.395,-0.0606,0.585,0.684,1.05,1.19,-4.16 (inactive),0.152,-0.0618,1.47,3.17 (inactive),-1.06 (inactive),14.8 (active),2.42,1.78 (inactive),0.12,0.123,0.62,-0.102
C[N+](C)(C)CCCC[C@@H]1NC(=O)[C@H]2C[C@@H](C(=O)NCc3ccc(F)cc3)[C@@H](c3cccc(OCCO)c3)N2C1=O,0.466,1.02,-0.149,-0.579,-0.607,0.594,1.22,0.106 (inactive),0.231,0.0176,1.47,-1.69 (inactive),-1.62 (inactive),-0.736 (inactive),0.823,0.973 (inactive),-0.166,1.62,0.716,-0.118
CCOC(=O)C1=C[C@@H](c2ccccc2)N(S(=O)(=O)c2ccc(C)cc2)[C@H]1c1ccc(F)cc1,-0.0809,0.347,-0.0317,0.493,1.6,0.871,0.949,-2.62 (inactive),0.541,0.0139,1.56,0.575 (inactive),2.18 (inactive),2.39 (inactive),3.06,-0.382 (inactive),-0.0141,0.512,1.09,0.0624
